Experimental data from PubChem BioAssay (NCI).
About 79,000 compounds went through this panel and 15% of them were active in at least one assay; those are over-represented in the sample as a whole. Values without a mark were called inactive. Calls of active or inactive are those of the source. Cut-off read from the data, not from the text of the source: active = growth inhibition above about 70%; inactive = the rest.

Key:
[1] = NCI Yeast Anticancer Drug Screen. Data for the rad50 strain (AID 155);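 note: 0% = growth of vehicle-only cultures of the same strain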; settings: S. cerevisiae rad50 strain growth inhibition; at 50.0 µM; stronger effect = higher value
Procedure, shortened: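 A DNA repair-deficient yeast mutant serves as the test organism; compound-induced growth inhibition is calculated against vehicle-treated cells.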

[2] = NCI Yeast Anticancer Drug Screen. Data for the mec2-1 strain (AID 157); settings: S. cerevisiae mec2-1 strain, at 50.0 µM, stronger effect = higher value
Procedure, shortened: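 mec2-1 yeast strain, carrying an alteration in DNA damage repair or cell cycle control, was exposed to compounds; growth inhibition was measured relative to vehicle-treated controls.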

[3] = NCI Yeast Anticancer Drug Screen. Data for the sgs1 mgt1 strain (AID 161);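 note: 0% = growth of cultures given vehicle only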; settings: S. cerevisiae sgs1 mgt1 strain, at 50.0 µM, stronger effect = higher value
Procedure, shortened: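 Percent growth inhibition was derived by comparing compound-exposed mutant yeast with vehicle-exposed cultures. The strain carries alterations in DNA damage repair.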

[4] = NCI Yeast Anticancer Drug Screen. Data for the cln2 rad14 strain (AID 165);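 note: 0% = growth equal to vehicle treated cultures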; settings: S. cerevisiae cln2 rad14 strain, at 50.0 µM, stronger effect = higher value
Procedure, shortened: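 Yeast carrying cln2 and rad14 alterations (cell cycle control and DNA damage repair) were exposed to compounds. Growth inhibition was measured against vehicle-treated controls.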

[5] = NCI Yeast Anticancer Drug Screen. Data for the bub3 strain (AID 167); settings: S. cerevisiae bub3 mutant strain, at 50.0 µM, stronger effect = higher value
Procedure, shortened: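 Inhibition values come from growth of compound-treated mutant yeast normalised to vehicle-treated controls.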

[6] = NCI Yeast Anticancer Drug Screen. Data for the mlh1 rad18 strain (AID 175); settings: S. cerevisiae mlh1 rad18 strain growth inhibition; at 50.0 µM; stronger effect = higher value
Procedure, shortened: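 Growth inhibition of the yeast strain was measured after compound exposure and expressed relative to vehicle-treated controls. The strain carries defined defects in DNA damage repair.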

| Compound | growth inhibition [1] | growth inhibition [2] | growth inhibition [3] | growth inhibition [4] | growth inhibition [5] | growth inhibition [6] |
| --- | --- | --- | --- | --- | --- | --- |
| C/C=C(\Cl)C(OC(C)=O)OC(C)=O | -1.45% | -0.2% | -6.15% | -6.8% | 18.4% | 2.55% |
| CC1CC(Cc2ccccc2CC2CC(C)OC2=O)C(=O)O1 (stereo unspecified) | 6.95% | 12.6% | -0.1% | 10.8% | 10.8% | 22.9% |
| CC(=O)Nc1ccc2cc(-c3ccc(Cl)cc3)c3nnnn3c2n1 | 14.3% | 4.85% | 25.8% | -53.1% | 0.9% | 17.8% |
| COc1ccc2c(NCCCCCCNc3c4ccccc4nc4cc(OC)ccc34)c3ccccc3nc2c1 | 89.9% (active) | 91.6% (active) | 92.5% (active) | 87.5% (active) | 91.5% (active) | 89.7% (active) |
| CN=C1c2ccccc2C(=O)c2c1c(O)n(C)c2O | 3.05% | -8.45% | 0.9% | 1.4% | -2.75% | -1% |
| C(=NCCSSCCN=Cc1ccccc1)c1ccccc1 | 12.1% | 10.3% | 18.6% | 10.1% | -12.1% | 21.6% |
| O=C1C2=C(CCC2)C(=O)N1c1ccc(N2C(=O)C3=C(CCC3)C2=O)cc1 | -12.6% | -4.55% | -16.2% | -15.4% | -10.6% | -13.2% |
| Nc1ncnc2c1ncn2-c1ccccc1 | 4.05% | 2.95% | -2.05% | 9.7% | 9.85% | -17.4% |
| Cc1ccc2nc[nH]c(=O)c2c1 | -1.1% | 13.3% | 7.85% | -70.6% | 19.4% | -12.8% |
| N#CCCn1c(CCC(=O)Nc2ccc(Cl)cc2Cl)n[nH]c1=S | -8.4% | 0.65% | -6.05% | 13.6% | 1.7% | 2.45% |
| CCCOC(=O)NC(C)C(=O)NC(CCC(=O)NC(CCCC(N)C(=O)O)C(=O)NC(C)C(=O)O)C(=O)O (stereo unspecified) | -20.8% | -19.9% | -37.6% | -9.25% | 21.6% | -10.8% |
| COc1cc(/C=N/N=C(\N)NO)cc(OC)c1OC | -6.5% | 3.85% | 2.4% | 6.35% | 1% | 4.55% |
| CCCCC1(CCBr)C(=O)NC(=Nc2ccccc2)NC1=O (stereo unspecified) | 1.85% | -5.35% | 10.3% | -41.8% | 2.95% | -13.9% |
| C[Si](C)(C)CCCn1ccc(=O)[nH]c1=O | 45.6% | 7.45% | 27.8% | -8.15% | 29.4% | -26.3% |
| CCCCn1cnc2c(SC(C)C)nc(N)nc21 | -13.1% | -2.15% | 17.4% | -24.9% | 8.8% | -16.2% |
| N#CC1(C#N)C(CCl)C1(C#N)C#N | 2.85% | -6.95% | -1.15% | -15.2% | -4% | -8.6% |
| COc1cccc2c1[C@H]1CO[C@H]3C4C[C@H](C(=O)O)C([C@@H](C2)N13)N4C (stereo partly specified) | 3.25% | 4.4% | 8.35% | -12.1% | -4.7% | -2.5% |
| CC(C)N(C(=S)[S-])C(C)C.CC(C)N(C(=S)[S-])C(C)C.[Zn] | 96.8% (active) | 96.8% (active) | 97.8% (active) | 24.1% | 59.5% | 97% (active) |
| CNCC(SC)c1ccc(O)c(O)c1 (stereo unspecified) | -9.8% | -14.8% | -20.4% | -15.7% | -31% | -2.6% |
| COc1ccc(C2OC(C)C(C)O2)cc1 (stereo unspecified) | -9.3% | 10.4% | -1.5% | -42.6% | -8.35% | -8% |
| C=C(Cl)COc1ccc(OCC(=C)Cl)cc1 | 19.3% | -17.1% | 31.8% | 22.6% | 42% | 1.15% |
